Laboratory results published in the supplement of paper PMC6555819.

Tests used:
Assay in all cases: PBM binding z-score (relative to random genomic background probes); higher = stronger binding; sequences stand for … in GC…GCGATTGACAGCGTAGAATGAAGG
[1] = system: RARb homodimer (NR concentration 270 nM)
Summary of the method: (§1)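 Ligand-free nuclear receptor dimers were applied to custom Agilent 4×180K protein-binding microarrays whose double-stranded probes carried direct-repeat seeds, single-nucleotide variants, half-site ablations and random human genomic background sequences in 34-nt variable regions. Incubation lasted 1 h. Binding z-scores were computed against the random background probes from regression-normalized fluorescence.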

[2] = system: RARg:RXRa (NR concentration 270 nM, RXRa partner concentration 90 nM)
Summary of the method: as §1

[3] = system: RARg homodimer (NR concentration 270 nM)
Summary of the method: as §1

[4] = system: RXRa DBDmut IVT, anti-RXR (DBD mutation: RXRa K156A/R161A, NR concentration 90 nM)
Summary of the method: as §1

[5] = system: RXRa homodimer (NR concentration 180 nM)
Summary of the method: as §1

[6] = system: THRa:RXRa (NR concentration 90 nM, RXRa partner concentration 90 nM)
Summary of the method: as §1

[7] = system: THRa homodimer (NR concentration 90 nM)
Summary of the method: as §1

[8] = system: VDR homodimer (NR concentration 270 nM)
Summary of the method: as §1

Sequence | PBM binding z-score [1] | PBM binding z-score [2] | PBM binding z-score [3] | PBM binding z-score [4] | PBM binding z-score [5] | PBM binding z-score [6] | PBM binding z-score [7] | PBM binding z-score [8]
CTCGAGAGGTCGTGCTCAGGTGAGTATACCAAAC | 2.12 | 4.24 | 2.53 | 2.74 | 3.82 | 4.08 | 1.06 | 1.49
ACAGACAGGTTAGTGAAGGTAACTCAGCTGGACG | 0.435 | 0.363 | 0.773 | -0.188 | 0.511 | 2.2 | -0.138 | -0.0977
CAAACTAGGTCTAGGTCAAAGTCGGTTTGTGCCA | 2.76 | 2.15 | 2.3 | 0.796 | 1.83 | 2.9 | 1.64 | 1.1
TCTTGTAGATCAGCAGATTAAGAAAGCTGGCCAA | -0.767 | -0.275 | -0.543 | 0.615 | -0.121 | -0.329 | -0.892 | -0.178
TCGAGTAGGTTAGTCGGGCCATTCAGCCAACATA | -0.0179 | -0.285 | -0.251 | -0.153 | -0.135 | 0.516 | -0.252 | -0.149
ACTTACGGGTCAACGAGGTTAAAGCACGCGTATA | 3.82 | 5.73 | 5.18 | 2.51 | 6.72 | 4.25 | 1.17 | 3.67
TCTGCTAGGTAAACGATGGTCAGCTAATCTGCTA | -0.48 | -0.193 | -0.441 | -0.148 | 0.132 | -0.11 | -1.01 | -0.963
CCGACTTGGGCAGAAAGGTTACCATACCATCCGG | 1.52 | 0.806 | 0.702 | -0.476 | 1.3 | 0.651 | -0.379 | -0.411
ACTAGTTGGTCCGCTGAGGTCACACACAATTCGG | 3.85 | 3.69 | 2.81 | 1.37 | 3.71 | 4.4 | 5.42 | 4.08
ACTAGCAGGCCAAGTTTGGGTCACTTAAACAAAG | 2.22 | 2.2 | 1.45 | 0.0842 | 0.809 | 2.58 | 1.22 | 0.22
ATCTCTAGGTAAAGATAGTTCTGTGAATGCAAAT | -0.0245 | 0.131 | 0.453 | 0.28 | 0.154 | 0.478 | 0.132 | 0.175
CCAGCCAGGTGAAAGGTAACTCAGTCTGGTACGC | 0.43 | 0.724 | 0.203 | -0.519 | 1.37 | 1.55 | 0.326 | -0.192
CCTACTGGGCCATCAGATCATTGATATCAACGTT | -0.087 | 0.0829 | 0.48 | 0.0432 | -0.148 | -0.114 | -0.322 | 0.0449
ATCGAAAGGTAGAGGTGAGTATAGAGAAAGGGAA | 1.19 | 0.75 | 1.07 | -0.488 | 0.652 | 0.94 | 0.25 | 0.0183
GCTTGTAGCTCAAGGTTAAGAAAGACTAAGCTAA | -0.0742 | 0.0545 | -0.162 | -0.204 | 0.541 | 0.986 | -0.586 | -0.603
ATATGTAGGTTAATGGTCATTCAGGTTGGTTCGC | 1.75 | 1.02 | 1.11 | 0.788 | 1.14 | 0.905 | 0.945 | 1.34
ATCTCTACGTAAGACTCAGTTCAGTGAAGAACGC | 0.71 | 0.107 | 0.393 | 0.74 | 0.286 | 0.601 | 0.378 | 1.45
AGAATGAGGTTACCAAAGATCAGAGAAACGCTTG | 0.638 | 2.17 | 1.6 | 1.04 | 2.47 | 2.64 | 0.519 | 0.185
TCATATAGGTAAAAGGTGAATGTCGGTGTGGTAA | 1.88 | 1.75 | 1.04 | 1.81 | 2.85 | 1.5 | 0.686 | 0.531

Sequence | PBM binding z-score [1] | PBM binding z-score [2] | PBM binding z-score [3] | PBM binding z-score [4] | PBM binding z-score [5] | PBM binding z-score [6] | PBM binding z-score [7] | PBM binding z-score [8]
AATATAGGGTCATCGTAGGCCAGAGTACGCACAG | 3.83 | 5.9 | 5.5 | 3.83 | 6.83 | 4.67 | 2.3 | 3.76
GCAGACAGGTGAGACGCAGGTAACTCAGGGTGGC | -0.0826 | 0.237 | 0.034 | -0.867 | 0.28 | 0.763 | -0.588 | -0.464
TCTTGTAGATCAGCAGGTTAAGGAAGCTGGCCAA | 0.142 | 0.132 | -0.17 | 0.474 | 0.329 | 0.266 | -0.666 | -0.598
TTACCAAGGTGAAGGTCGTTGCTCCCTCTGTAGA | 2.04 | 1.25 | 1.15 | 0.573 | 1.59 | 2.37 | 1.06 | 1.43
GCTTACGGATCAAAGGTTATAGCATGAATAGAAT | 0.947 | 1.91 | 0.963 | 0.513 | 3.71 | 1.64 | -0.516 | -0.0828
AGTGAAAGTTCATCTAGGTAACGTAAGATATGCT | 3.66 | 5.08 | 5.81 | 4.66 | 4.44 | 3 | 0.263 | 5.43
CCTACTAGGCCATTCAGAGGTCATTGATCATATG | 4.46 | 4.99 | 3.55 | 2.14 | 4.11 | 3.42 | 2.03 | 3.93
ACTCAAAGTTCAGGACGAGGTAACGTAAAGCACG | 3.56 | 4.83 | 5.29 | 3.38 | 3.39 | 4.03 | 1.98 | 2.46
AGAATGAGGTTACCAAAGATCAGCGAAACGCTTG | 0.525 | 2.03 | 1.45 | 1.07 | 2.44 | 2.73 | 0.456 | 0.187
CGTCCAAGGCCAAAGGTCAGTGAAGAGATGACGG | 4.6 | 5.87 | 5.18 | 1.13 | 5.47 | 3.24 | 0.341 | 0.884
CGAACTATGTCAGAACAGGACAGTGAAGGATGAT | 0.293 | 0.443 | 0.879 | -0.123 | 0.167 | 0.953 | -0.106 | 0.0831
AGAACGAGGGCACGCTGCGTTGATAGCAGAGTAG | 1.06 | 1.55 | 2.21 | 1.81 | 1.3 | 1.71 | -0.00562 | 0.888
CCAGACGGGTGAAAGGTAACTCAGTCTGGTACGC | 0.112 | 0.694 | 0.136 | -0.879 | 1.81 | 0.461 | -0.444 | -0.582
AGAACGAGGGCAATGAGTTGATAACACGGGTGGC | 0.742 | 1.31 | 1.53 | 1.96 | 0.961 | 1.04 | -0.289 | 3.3
GGTACGAGGGCAAGTTGATAGCAGAGTTTGATGG | 1.72 | 1.74 | 2.47 | 2.31 | 0.941 | 1.39 | 0.219 | 2.1
CCGACTGGGGGAGAAAGGTTACCATACCATCCGG | 2.12 | 2.37 | 1.74 | -0.115 | 2.39 | 1.84 | 0.416 | 0.562
TCTGCTAGGTCAACGATTGTCAGCTAATCTGCTA | 3.06 | 3.75 | 4.64 | 1.16 | 2.41 | 2.77 | 0.845 | -0.274
GGAACCAGGGCAAGTTGATAGCAGAGTTTGATGG | 1.71 | 1.17 | 1.52 | 1.85 | 0.254 | 1 | 1.21 | 0.898
AGAATGATGTTAAGATCAGGGAAACAGAATACAT | -0.787 | 0.187 | 0.295 | -0.58 | 0.00873 | -0.153 | -0.703 | -0.555

Sequence | PBM binding z-score [1] | PBM binding z-score [2] | PBM binding z-score [3] | PBM binding z-score [4] | PBM binding z-score [5] | PBM binding z-score [6] | PBM binding z-score [7] | PBM binding z-score [8]
TCATATAGGTAAATGCTAGGTAAAAGTCCGATCT | 0.193 | 0.567 | 0.36 | 1.76 | 0.806 | 0.9 | 0.258 | 0.409
ATCTCTAGGTAACCAAGGTCAGTGAATGCCGAAC | 3.5 | 2.62 | 2.69 | 0.51 | 2.14 | 3.31 | 2.53 | 1.52
ATCTCTAGGTAAGACTCCGTTCAGTGAAGAACGC | 0.62 | 0.111 | 0.108 | 0.35 | -0.00325 | 0.381 | 0.809 | 0.435
TGAATCAGGTTATAAGATCAGGGAACGTTGCAAA | -0.228 | 0.24 | 0.42 | -0.671 | 0.358 | 0.505 | -0.129 | 0.0493
TCATGTAGGTAAAAGGTGAAAGTCGGTGTGGTAA | 2.05 | 1.81 | 0.855 | 1.49 | 2.61 | 1.75 | 0.569 | 0.332
CCTCGGAGGACAACAGGAGGTAAGAGCTGCCAGA | 0.361 | 0.652 | 1.09 | -0.216 | -0.00959 | 0.811 | -0.12 | -0.145
AGAATGAGGTTAAGATCCGGGAAACAGAATACAT | 0.774 | 2.06 | 1.4 | 0.76 | 2.46 | 2.37 | 0.603 | 0.257
CAAACTAGGCCACGAAAGGTCAAAGTCGAATGAC | 4.95 | 6.06 | 5.76 | 1.47 | 6.58 | 4.26 | 0.939 | 2.37
GCTGCTAGGCCAACTGATGGTCAGCTAAAGCTCG | 0.279 | 0.0424 | 0.383 | -0.307 | -0.651 | -0.291 | -1.08 | -1.03
GCCAGTTGGTCAGTAAAAGGTCACACACCGGTCG | 5.25 | 5.38 | 4.92 | 0.354 | 5.25 | 3.38 | 1.65 | 1.83
AGTCAAAGTTCAAGACGAGGTAACGTAAAGCACG | 3.6 | 5.81 | 6.02 | 3.8 | 4.59 | 3.9 | 0.783 | 2.85
AATACAGGGTCATCGTAGGCCAGTGTACGCACAG | 3.7 | 5.65 | 5.19 | 3.59 | 6.76 | 4.57 | 1.49 | 2.98
TCGGCTAGGTCAGTTGGTCAGCTAACGAGCTGCC | 2.79 | 2.88 | 3.91 | 0.368 | 0.942 | 1.14 | -0.051 | -0.233
TCTAGCAGGCCACAGGGTCACTCAAGAGGTACGG | 3.28 | 3.5 | 2.75 | 0.4 | 3.39 | 2.94 | 1.16 | 2.07
ACTATTAGTTGAGAAGAGGGCAACCGATAGGTTG | 1.43 | 0.92 | 0.968 | 0.286 | 0.599 | 1.37 | -0.313 | 0.263
CGTCCTAGGTCAAAGGTCAGTGAAGAGATGACGG | 4.99 | 7.97 | 7.18 | 2.25 | 9.16 | 4.54 | 1.39 | 1.24
TCTCGGAGGACACGAAAGGTCAGAGATCGACATC | 4.63 | 5.05 | 5.73 | 1.17 | 4.6 | 3.87 | 1.53 | 1.12
TGAATGAGGTTATAAGCTCAGGGAACGTTGCAAA | -0.162 | 1.1 | 0.731 | 0.518 | 1.91 | 1.67 | 0.118 | 0.00669
